Sampled rows, rich in hits. Any-hit rate of the full collection: about 0.5%.
phage Ecoli inh: growth loss of phage-infected E. coli, primary screen, RecBCD inhibitor project, absorbance, with phage, HTS; AID 651602, 2012; 360,000 tested, 0.26% active; inhibition, % at 11.9 µM; in the data active = inhibition above about 11%
AddAB inh: growth inhibition of E. coli expressing H. pylori AddAB, primary screen, AddAB inhibitor project, absorbance | inhibition, % at 11.9 µM | 330,000 tested, 0.29% active | AID 435030, 2010; in the data active = inhibition above about 12%
E coli growth-1: E. coli growth inhibition, primary screen, OD600 | AID 1053175, 2014 | OD600 absorbance (test concentration not listed) | Escherichia coli growth, 23 h; stronger effect = lower value | 330,000 tested, 0.21% active;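 active = OD600 absorbance below the run mean of sample wells minus 3.6 SD, in any replicate, cut at about 0.56 in these data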
Tat export inh: E. coli Tat export inhibitors, primary screen, MC4100, TorA-mCherry reporter, fluorescence, single point; 340,000 tested, 0.036% active; AID 488895, 2010; inhibition, % at 10 µM;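 active = mean replicate inhibition at least 50% and at least half of replicates individually reaching 50%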;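 also: exported cargo escapes ClpAP degradation while cytoplasmic cargo is degraded and loses fluorescence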
E coli growth-2: E. coli V3065 growth inhibition, primary screen, counter-screen for AddAB inhibitor project, absorbance, OD600. 18 h. inhibition, % at 11.9 µM. 330,000 tested, 0.27% active;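 active = inhibition above the campaign's mean inhibition across all tested compounds plus 3 SD, cut at about 9.9% in these data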;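 also: uninfected addAB+ strain grown without phage in ampicillin broth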
RecBCD conf: growth loss of phage-infected RecBCD+ E. coli, confirmation, RecBCD inhibitor project, absorbance, E. coli V66, T4 gene 2 phage; shares compounds with phage Ecoli inh; E. coli V66 + T4 2- phage, growth OD; inhibition, % at 11.9 µM; 890 tested, 45% active;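 active = mean inhibition over triplicates exceeding the hit threshold derived in the original primary screen, cut at about 11% in these data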
Ecoli viability: E. coli viability inhibition, counter-screen for RecBCD inhibitor project, absorbance, high throughput; shares compounds with phage Ecoli inh; absorbance (OD) growth; inhibition, % at 11.9 µM; 890 tested, 29% active; AID 651983, 2013; in the data active = inhibition above about 20%;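 also: E. coli strain V66 grown with compound alone and no phage infection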
AddAB counter: growth loss of phage-infected AddAB-carrying E. coli, confirmation, counter-screen for RecBCD inhibitor project, absorbance, E. coli V3065, T4 phage; 890 tested, 45% active; inhibition, % at 11.9 µM; shares compounds with phage Ecoli inh; E. coli expressing H. pylori AddAB + T4 phage, OD growth; gene 2 mutant T4, recBCD-deleted host; AID 651984, 2013;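 active = mean inhibition above the solvent-only control wells' mean plus 3 SD, cut at about 22% in these data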;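 also: higher means less bacterial growth from phage killing when AddAB is blocked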
A number is an active result; – = inactive; · = no result shown.

SMILES	phage Ecoli inh	AddAB inh	E coli growth-1	Tat export inh	E coli growth-2	RecBCD conf	Ecoli viability	AddAB counter
O=C(Oc1cccc2cccnc12)c1cccc([N+](=O)[O-])c1	–	–	–	–	–	·	·	·
O=[N+]([O-])c1ccc(/C=[N+](\[O-])[C@@H]2CCCC[C@@H]2/[N+]([O-])=C/c2ccc([N+](=O)[O-])o2)o1	–	–	–	–	–	·	·	·
O=c1ncccn1C1OC(CO)C(O)C1O (stereo unspecified)	96	·	·	·	·	93	101	98
CCCCN1CC(=O)N2C(c3ccc(Cl)cc3)C3C(=O)N(CC)C(=O)C3[C@]2(C)C1=O (stereo partly specified)	·	·	–	·	·	·	·	·
Nc1nnc(-c2ccc([N+](=O)[O-])o2)s1	92	·	0.069	–	·	100	102	100
O=C(Nc1ccccc1)C1=CC(c2csc3ccccc23)CC(OCCCCO)O1 (stereo unspecified)	·	·	–	·	·	·	·	·
N#Cc1ccc(C=NNC(=O)CCc2ccc(S(=O)(=O)N3CCOCC3)cc2)cc1	·	·	–	·	·	·	·	·
FC(F)Sc1ccc(NC(=S)NC(c2ccccc2)c2ccccc2)cc1	–	–	–	–	–	·	·	·
CCc1noc(C)c1C(=O)OCC(=O)Nc1ccc2c(c1)OCO2	11.8	–	–	–	–	–	–	–
O=C(N/N=C/c1ccc([N+](=O)[O-])o1)c1ccc2c(c1)OCO2	11	·	·	–	·	12	–	103
O=C(NCc1ccccc1)c1cccc2c1C(=O)c1ccc(C=Cc3ccccc3)cc1S2(=O)=O	·	·	–	·	·	·	·	·
COC(=O)c1ccc(NC(=O)Nc2ccc(F)cc2F)cc1	–	–	–	–	–	·	·	·
CCCOc1ccc(CNC(=O)c2ccc3nc(N4CCOCC4)sc3c2)cc1	25	–	–	–	–	–	–	–
O=C(Cc1ccccc1)NC(c1ccccc1)P(=O)(O)CO (stereo unspecified)	·	·	–	·	·	·	·	·
O=C(Cc1cccs1)NN=CC=Cc1ccccc1[N+](=O)[O-]	·	·	–	·	·	·	·	·
CC(C)CCNC(=S)Nc1ccc(Br)cc1	11	–	–	–	–	–	–	–
CN1CC2C(c3ccc(Cl)nc3)C3(c4cccnc4)CC2(C3)C1c1ccccc1 (stereo unspecified)	·	·	–	·	·	·	·	·
CN(C)CCOc1ccc2c(c1)C(=O)C(=Cc1ncc([N+](=O)[O-])n1C)C2	94.9	·	·	·	·	86.6	96.4	100.2
O=C1C(F)=CC(COC(c2ccccc2)(c2ccccc2)c2ccccc2)OC1n1cc(F)c(=O)[nH]c1=O (stereo unspecified)	12	·	·	–	·	–	–	26
O=C(Nc1cccc(Cl)c1)Nc1nnc(-c2ccncc2)s1	13	–	–	–	–	–	–	–
Cc1nnc(NCc2cccc(Cl)c2)c2ccccc12	–	–	–	–	–	·	·	·
Fc1ccc(C=NN2CCOCC2)c(F)c1	·	·	–	·	·	·	·	·
Cc1onc(-c2ccccc2)c1C(=O)NN=Cc1cc(Cl)cc(Cl)c1O	11	·	·	·	·	–	–	–
Cc1noc(NS(=O)(=O)c2ccc(NC(=O)C(C)(C)C)cc2)c1C	–	–	–	–	–	·	·	·
CC(=O)NC(c1cccc([N+](=O)[O-])c1)c1ccc2cccnc2c1O (stereo unspecified)	–	·	·	–	·	·	·	·
SMILES	phage Ecoli inh	AddAB inh	E coli growth-1	Tat export inh	E coli growth-2	RecBCD conf	Ecoli viability	AddAB counter
CCOc1ccc(N(CC(=O)Nc2ccc(F)c(F)c2)S(=O)(=O)c2c(C)noc2C)cc1	–	–	–	–	–	·	·	·
COc1ccc(-c2oc3ccccc3c(=O)c2OC(C)=O)cc1	11.3	–	–	–	12.0	–	–	–
OCCN1CCN(CC(O)COc2ccc(C34CC5CC(CC(C5)C3)C4)cc2)CC1 (stereo unspecified)	–	–	·	–	–	·	·	·
CCC(C)C(NC(=O)NC(C)C)C(=O)O (stereo unspecified)	·	·	–	·	·	·	·	·
COc1ccc(-c2nn(CCC(=O)O)cc2/C=N/NC(N)=S)cc1	73	–	·	–	–	–	–	–
COc1ccc(C(=O)CSc2nnc3ccc(-c4ccccn4)nn23)cc1	25	–	–	–	–	–	–	–
c1ccc(-c2cc3c(ccc4nonc43)nn2)cc1	–	–	–	–	–	·	·	·
CC(=O)Nc1cccc(C(=O)/C=C/c2ccc(/C=C/C(=O)c3cccc(NC(C)=O)c3)cc2)c1	–	–	·	·	–	·	·	·
CC(NC(=O)C1CCCCC1)C(c1cccs1)N1CCOCC1 (stereo unspecified)	96.5	–	–	–	–	–	–	–
CCOC(=O)c1[nH]c2cc(OC)c(OC)cc2c1NC(=O)c1nonc1C	14	–	–	–	–	–	–	–
O=C(NCCc1cccc(F)c1)C1CCC(=O)N(CCCc2ccccc2)C1 (stereo unspecified)	–	–	–	–	–	·	·	·
CN1C(=O)SC(=Cc2ccccc2OCc2ccc(C(=O)O)cc2)C1=O	·	·	–	·	·	·	·	·
CC(C)N=c1scc(-c2cccs2)n1/N=C/c1ccc(O)c(O)c1O	16.1	–	·	–	–	–	–	–
COc1ccc2c(c1)OCC1C2N2C(=O)C(C)NC(=O)[C@@]2(C)C1c1ccccc1 (stereo partly specified)	·	·	–	·	·	·	·	·
COc1ccccc1NC(=S)NC(NC(=O)c1ccco1)C(Cl)(Cl)Cl (stereo unspecified)	11	–	–	–	–	–	–	–
CCCCS(=O)(=O)N1C2=NC(C(=O)OC)=C(C(=O)OC)C3N(C)c4ccc(OC)cc4[C@]23CC1C(=O)OC (stereo partly specified)	·	·	–	·	·	·	·	·
O=C(CSc1nc2ncc(Cl)cc2[nH]1)Nc1cccc(F)c1	12	–	–	–	–	–	–	–
O=c1ccc2cc3c([nH]c4ccc(Br)cc43)oc-2c1O	14	–	–	–	–	–	–	–
O=C(CN1C(=O)COc2ccccc21)Nc1ccccc1F	14.1	–	–	–	–	–	–	–
Cc1ccc(-c2nc(CS(=O)CC(=O)NCc3ccccc3)c(C)o2)cc1 (stereo unspecified)	29.0	–	–	–	–	–	–	–
O=C(N/N=C/c1ccc(O)cc1O)c1ccc(NC(=O)C2CCCCC2)cc1	23	24	·	–	29	14	–	–
CS(=O)(=O)c1ccc(C(=O)NC(Cc2ccccc2)c2ccccc2)cc1 (stereo unspecified)	–	–	–	–	–	·	·	·
COc1cccc(-c2cnc(C(O)c3ccc(F)c(C)c3)[nH]2)c1 (stereo unspecified)	12	·	·	·	·	–	–	–

Compound activity (PubChem)
